PubChem BioAssay (Tox21)
Where “and” joins values, the source holds several entries; their conditions need not be identical. Identical values can stand only once. Records with an inconclusive call do not appear. Calls of active or inactive are those of the source. Unless noted, the call rests on the fitted dose curve; in most records, active means well fitted curve in the direction sought with a large enough effect in the repeat runs; inconclusive means weak or mixed curves; inactive means flat fitted curve, though single readings scatter.

What was measured:
[1] = qHTS assay to test for compound auto fluorescence at 535 nm (green) in HEK293 cells (AID 720680)
[2] = qHTS assay to test for compound auto fluorescence at 460 nm (blue) in HEK293 cell free culture (AID 720681)
Method in brief: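 Blue fluorescence (Ex 405/Em 460 nm, triamterene-equivalent) was read immediately after pin transfer of compound or DMSO into medium (DMEM, 10% FBS) without cells.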

[3] = qHTS assay to test for compound auto fluorescence at 535 nm (green) in HEK293 cell free culture (AID 720682)
Method in brief: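 Measurement is a direct plate read of green fluorescence (485 nm in, 535 nm out) after compound addition to serum-supplemented DMEM lacking cells, with fluorescein used to express intensities.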

[4] = qHTS assay to test for compound auto fluorescence at 590 nm (red) in HEK293 cell free culture (AID 720683)
Method in brief: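 Red-channel autofluorescence of compounds in culture medium (DMEM, 10% FBS), no cells, measured at 540/590 nm. Rose Bengal sodium is the reference fluorophore for equivalence.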

[5] = qHTS assay to test for compound auto fluorescence at 590 nm (red) in HepG2 cell free culture (AID 720684)
Method in brief: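 Plate contents were MEM with 10% FBS plus test compound or DMSO, no cells. Fluorescence was recorded with 540 nm excitation and 590 nm emission.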

[6] = qHTS assay to test for compound auto fluorescence at 460 nm (blue) in HepG2 cell free culture (AID 720685)
Method in brief: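 Compound (23 nL) or DMSO pinned into cell-free MEM with 10% FBS; blue fluorescence read at 405/460 nm excitation/emission, expressed as auto-fluorescence equivalency to triamterene.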

[7] = qHTS assay to test for compound auto fluorescence at 535 nm (green) in HepG2 cell free culture (AID 720686)
[8] = qHTS assay to test for compound auto fluorescence at 460 nm (blue) in HepG2 cells (AID 720687)
Method in brief: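 Blue-channel autofluorescence (Ex/Em 405/460 nm, triamterene-equivalent) was measured after 1 hr compound exposure at 37 C, 5% CO2. Cells were HepG2, plated overnight at 37 C in MEM plus 10% FBS.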

[9] = target: Glucocorticoid receptor (Homo sapiens) (UniProt P04150); assay: qHTS assay to identify small molecule agonists of the glucocorticoid receptor (GR) signaling pathway (AID 720691; active means well fitted activation curve with a large enough effect in the signal ratio in the repeat runs, not every such curve was filed as active; the % refers to the signal ratio; further: potency means the concentration at half of the fitted maximal effect)
Method in brief: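 Beta-lactamase reporter activity, read as fluorescence intensity, was measured in GR-bla HeLa cells exposed to compounds for 18 h at 37 C and then loaded with LiveBLAzer B/G FRET substrate for 2 h at room temperature.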

[10] = target: Glucocorticoid receptor (Homo sapiens) (UniProt P04150); assay: qHTS assay to identify small molecule antagonists of the glucocorticoid receptor (GR) signaling pathway (AID 720692; active means well fitted inhibition curve with a large enough effect in the signal ratio in the repeat runs, not every such curve was filed as active; the % refers to the signal ratio; further: potency means the concentration at half of the fitted maximal effect)
Method in brief: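 Fluorescence from cleaved LiveBLAzer B/G FRET substrate reports GRE-driven beta-lactamase in HeLa cells; compounds are tested against 5 nM dexamethasone (final) over 18 h at 37 C, substrate incubation 2 h at room temperature.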

Measured: Potency

Chain of Glucocorticoid receptor (Homo sapiens) (P04150 whole entry, looked up): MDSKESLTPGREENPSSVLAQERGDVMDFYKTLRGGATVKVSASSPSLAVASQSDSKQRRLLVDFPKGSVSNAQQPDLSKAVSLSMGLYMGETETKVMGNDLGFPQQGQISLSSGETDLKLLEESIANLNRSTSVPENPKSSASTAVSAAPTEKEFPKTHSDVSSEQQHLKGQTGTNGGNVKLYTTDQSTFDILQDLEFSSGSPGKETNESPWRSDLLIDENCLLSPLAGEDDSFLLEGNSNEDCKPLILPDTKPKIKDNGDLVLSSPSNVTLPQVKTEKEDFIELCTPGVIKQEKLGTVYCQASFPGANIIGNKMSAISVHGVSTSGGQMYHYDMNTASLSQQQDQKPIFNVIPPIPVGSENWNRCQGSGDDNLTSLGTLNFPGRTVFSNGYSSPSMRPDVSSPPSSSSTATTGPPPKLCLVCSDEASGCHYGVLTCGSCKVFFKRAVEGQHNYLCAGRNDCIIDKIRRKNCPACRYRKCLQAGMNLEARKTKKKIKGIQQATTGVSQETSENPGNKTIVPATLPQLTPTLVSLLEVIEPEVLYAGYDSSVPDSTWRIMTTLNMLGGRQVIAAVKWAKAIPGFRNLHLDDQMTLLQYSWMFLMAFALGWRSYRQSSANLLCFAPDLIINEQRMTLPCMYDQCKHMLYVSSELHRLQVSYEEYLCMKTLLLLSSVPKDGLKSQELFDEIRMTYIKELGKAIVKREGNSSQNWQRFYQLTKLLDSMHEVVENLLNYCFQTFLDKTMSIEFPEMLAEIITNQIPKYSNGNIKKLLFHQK

OC[C@@H](O)[C@@H](O[C@@H]1O[C@H](CO)[C@H](O)[C@H](O)[C@H]1O)[C@H](O)[C@@H](O)CO
inactive: [1] | [2] | [3] | [4] | [5] | [6] | [7] | [8]

CC(C)[C@@H]1CC[C@@H](C)CC1=O
inactive: [1] | [2] | [3] | [4] | [5] | [6] | [7] | [8]

CC(=O)O[C@]1(C(C)=O)CC[C@H]2[C@@H]3C=C(C)C4=CC(=O)CC[C@]4(C)[C@H]3CC[C@@]21C
active: [9] 51.2 nM and 61.6 nM | [10] 91 nM and 77.6 nM
inactive: [1] | [2] | [3] | [4] | [5] | [6] | [7] | [8]

CC(=O)[C@H]1CC[C@H]2[C@@H]3CC=C4C[C@@H](O)CC[C@]4(C)[C@H]3CC[C@]12C
inactive: [1] | [2] | [3] | [4] | [5] | [6] | [7] | [8]

O=C(O)COCCN1CCN(C(c2ccccc2)c2ccc(Cl)cc2)CC1 (centres undefined)
inactive: [1] | [2] | [3] | [4] | [5] | [6] | [7] | [8]

CCCCCC1C(=O)CCC1CC(=O)OC (centres undefined)
inactive: [1] | [2] | [3] | [4] | [5] | [6] | [7] | [8]

c1ccc2c(c1)ccc1ncccc12
inactive: [1] | [2] | [3] | [4] | [5] | [6] | [7] | [8] | [9] | [10]

Nc1ccc(O)c(N)c1
inactive: [1] | [2] | [3] | [4] | [5] | [6] | [7] | [8] | [9]

C[C@]12C=CC(=O)C=C1CC[C@H]1[C@@H]3C[C@@H](O)[C@](O)(C(=O)CO)[C@@]3(C)C[C@H](O)[C@@]12F
active: [9] 301 nM and 61.6 nM
inactive: [1] | [2] | [3] | [4] | [5] | [6] | [7] | [8]

CNC[C@H](O)c1ccc(O)c(O)c1
inactive: [1] | [2] | [3] | [4] | [5] | [6] | [7] | [8]

CCOC(=O)C(C)Oc1ccc(Oc2cnc3cc(Cl)ccc3n2)cc1 (centres undefined)
inactive: [1] | [2] | [3] | [4] | [5] | [6] | [7] | [8] | [9]

CC(C)=CCO
inactive: [1] | [2] | [3] | [4] | [5] | [6] | [7] | [8]

CCc1cccc2c3c([nH]c12)C(CC)(CC(=O)O)OCC3 (centres undefined)
inactive: [1] | [2] | [3] | [4] | [5] | [6] | [7] | [8]

O=Cc1ccccc1C=O
active: [10] 6.16 µM
inactive: [1] | [2] | [3] | [4] | [5] | [6] | [7] | [8]

Oc1c(Cl)ccc(Cl)c1Cl
inactive: [1] | [2] | [3] | [4] | [5] | [6] | [7] | [8] | [9] | [10]

Clc1ccc(Sc2cc(Cl)c(Cl)cc2Cl)cc1
inactive: [1] | [2] | [3] | [4] | [5] | [6] | [7] | [8] | [9] | [10]

Cc1cccc(Nc2ccccc2C(=O)O)c1C
inactive: [1] | [2] | [3] | [4] | [5] | [6] | [7] | [8] | [9] | [10]

COc1ccc2nc(N)sc2c1
inactive: [1] | [2] | [3] | [4] | [5] | [6] | [7] | [8] | [9] | [10]

CN(C)/N=N/c1nc[nH]c1C(N)=O
inactive: [1] | [2] | [3] | [4] | [5] | [6] | [7] | [8] | [9] | [10]

CCCCCCCCCCCCCO
inactive: [1] | [2] | [3] | [4] | [5] | [6] | [7] | [8] | [9] | [10]

C[C@]12CC[C@@H]3c4ccc(O)cc4CC[C@H]3[C@@H]1CC[C@H]2O
inactive: [1] | [2] | [3] | [4] | [5] | [6] | [7] | [8] | [9]
active: [10] 6.27 µM

C=CCCCCCCCCCC
inactive: [1] | [2] | [3] | [4] | [5] | [6] | [7] | [8] | [9] | [10]

COc1ccc(C(=O)c2ccccc2O)c(O)c1
inactive: [1] | [2] | [3] | [4] | [5] | [6] | [7] | [8] | [9] | [10]

Oc1ccc(C(c2ccc(O)cc2)C(Cl)(Cl)Cl)cc1
active: [10] 21.9 µM
inactive: [1] | [2] | [3] | [4] | [5] | [6] | [7] | [8]

COC(=O)c1ccc(C)cc1
inactive: [1] | [2] | [3] | [4] | [5] | [6] | [7] | [8] | [9] | [10]
